# Measurements taken from PubChem BioAssay AID652115 (Broad Institute, 2013).
# In all, about 330,000 compounds went through this assay and about 3,800 (1.2%) were called active. Rule as the data show it: active = inhibition above about 15%; inconclusive = no clear call, values can overlap the other calls; inactive = below that. This excerpt belongs to a sample that is enriched for actives.
# Molecular target: NAD-dependent protein deacylase sirtuin-5, mitochondrial (Homo sapiens) (UniProt Q9NXA8)
# Sequence (Q9NXA8 whole entry, looked up): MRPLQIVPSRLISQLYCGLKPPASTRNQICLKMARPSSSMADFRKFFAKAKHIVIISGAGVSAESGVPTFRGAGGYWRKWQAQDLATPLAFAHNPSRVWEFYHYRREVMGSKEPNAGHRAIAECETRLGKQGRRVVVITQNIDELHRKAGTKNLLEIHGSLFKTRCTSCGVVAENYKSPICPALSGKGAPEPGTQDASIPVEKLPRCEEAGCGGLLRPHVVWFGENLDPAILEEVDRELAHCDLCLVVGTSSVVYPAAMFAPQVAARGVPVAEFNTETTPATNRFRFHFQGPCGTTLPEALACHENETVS
# Assay: SIRT5 desuccinylase inhibitors, primary screen, biochemical, fluorescence imaging, single point, set 5 (AID 652115)
# Conditions: Purified SirT5, succinyl-peptide AMC, trypsin-coupled fluorescence; at 15 µM; hits give high values
row,Compound,inhibition
1,COc1ccc(Cl)cc1NC(=O)CN(C)Cc1ccc(OC)c(OC)c1,-4.51% (inactive)
2,NC(=O)c1ccc(Nc2ccc3nonc3c2[N+](=O)[O-])cc1,2.49% (inactive)
3,CCc1nnc(NS(=O)(=O)c2ccc(NC(=O)c3cccc(OC(F)(F)C(F)F)c3)cc2)s1,-3.94% (inactive)
4,CN1c2ccc(Br)cc2[C@@H]2[C@@H](CCN2C(=O)Cc2ccccc2)[C@@H]1CO,0.309% (inactive)
5,C=CCC1=C/C(=C\c2c(N)n3nc(CC(=O)N4CCOCC4)sc3nc2=O)C=C(OC)C1=O,31.6% (active)
6,COc1ccc(S(=O)(=O)Nc2ccc3c(c2)C(=O)N([C@@H](C)CO)C[C@H](C)[C@H](CN(C)Cc2ccc(C(F)(F)F)cc2)OCCCC[C@@H](C)O3)cc1,9.2% (inactive)
7,CN1CCN(C(=O)C[C@H]2CC[C@H]3[C@@H](COC[C@H](O)CN3C(=O)c3ccc(F)cc3)O2)CC1,1.19% (inactive)
8,CNC(=O)c1ccc2nc(NC(C)=O)sc2c1,17.4% (active)
9,COc1cccc(NC(=O)CN(C)CC(=O)Nc2ccc3c(c2)CCC3)c1,2.3% (inactive)
10,COc1cccc(S(=O)(=O)Nc2ccc3c(c2)C(=O)N(C)C[C@@H](OC)[C@@H](C)CN[C@@H](C)CO3)c1,5.28% (inactive)
11,COCC#Cc1cnc2c(c1)C(=O)N([C@H](C)CO)C[C@H](C)[C@H](CN(C)C(=O)C1CCOCC1)O2,3.88% (inactive)
12,C=CC1=C(C(=O)O)N2C(=O)[C@@H](NC(=O)/C(=N\OCC(=O)O)c3csc(N)n3)[C@H]2SC1,31.1% (active)
13,COc1ccc(-c2nc(N)ncc2-c2ccc(Cl)cc2)c(O)c1,-4.03% (inactive)
14,COc1ccc(S(=O)(=O)Nc2ccc3c(c2)C(=O)N([C@H](C)CO)C[C@@H](C)[C@H](CN(C)S(=O)(=O)c2ccc(Cl)cc2)OCCCC[C@@H](C)O3)cc1,13.8% (inactive)
15,C=CCC[C@H](Cc1ccc(F)cc1)C(=O)OC[C@@H](NC(=O)[C@@H](CC=C)CC(=O)N[C@H](CO)Cc1ccccc1)C(C)(C)C,0.931% (inactive)
16,CCCC#Cc1ccc2c(c1)O[C@@H](CN(C)S(=O)(=O)c1cccc(OC)c1)[C@H](C)CN([C@@H](C)CO)S2(=O)=O,0.047% (inactive)
17,O=C(C[C@@H]1CC[C@@H]2[C@H](COC[C@@H](O)CN2Cc2ccc(F)cc2)O1)NCc1ccncn1,2.45% (inactive)
18,CN1c2ccc(-c3ccccc3)cc2[C@@H]2[C@@H](CCN2C(=O)c2ccccc2)[C@H]1CO,6.95% (inactive)
19,COCC(=O)Nc1ccc2c(c1)C(=O)N(C)C[C@@H](OC)[C@H](C)CN(C(=O)c1ccccn1)[C@@H](C)CO2,0.122% (inactive)
20,O=C(C[C@H]1CC[C@H]2[C@@H](COC[C@@H](O)CN2Cc2nccs2)O1)NCc1ccccc1Cl,16.4% (active)
21,C[C@@H]1CN([C@H](C)CO)C(=O)c2cccc(NS(=O)(=O)c3ccc(Cl)cc3)c2O[C@H]1CN(C)Cc1ccc(C(F)(F)F)cc1,2.17% (inactive)
22,C/C(=N\Nc1nncc2ccccc12)c1ccc(Cl)c([N+](=O)[O-])c1,2.12% (inactive)
23,Cn1nnnc1SCC(=O)NNC(=O)c1ccc(Br)cc1,20.1% (active)

row,Compound,inhibition
1,O=C(c1cccnc1)N1CC(=O)N2[C@H](C1)[C@H](c1ccc(-c3ccccc3F)cc1)[C@@H]2CO,-2.3% (inactive)
2,CO[C@H]1CN(C)C(=O)c2cc(NC(=O)C3CC3)ccc2OC[C@H](C)N(C(=O)CN(C)C)C[C@H]1C,0.163% (inactive)
3,CCOC1=C2[C@@H](CN(S(=O)(=O)c3ccc(C)cc3)[C@H]2c2ccccc2F)[C@H]2C(=O)N(Cc3ccccc3)C(=O)[C@H]2C1,10.7% (inactive)
4,COC(=O)COc1cccc2c(=O)n(CC(=O)NCc3ccccc3)ccc12,-3.93% (inactive)
5,COc1cccc(/C=N/Nc2ccc(S(=O)(=O)Nc3ccccc3C(=O)O)cc2[N+](=O)[O-])c1O,19% (active)
6,O=C(C[C@@H]1C=C[C@@H](NC(=O)C2CCC2)[C@H](CO)O1)NCC1CC1,-2.09% (inactive)
7,COc1ccc(C2C3=C(CCCC3=O)N(CC(=O)O)C3=C2C(=O)CCC3)cc1,-6.31% (inactive)
8,COCOCCn1cc(CN2CCS(=O)(=O)N(Cc3ccc(-c4cccc(N(C)C)c4)cc3)C(CC(C)C)C2=O)nn1 (configuration not stated),-0.197% (inactive)
9,Cc1ccc(S(=O)(=O)Nc2ccc3c(c2)C(=O)N([C@@H](C)CO)C[C@@H](C)[C@H](CN(C)Cc2ccc4c(c2)OCO4)OCCCC[C@@H](C)O3)cc1,4.41% (inactive)
10,O=C(C[C@@H]1C[C@H]2c3cc(NC(=O)C4CCC4)ccc3O[C@H]2[C@@H](CO)O1)NCc1ccc2c(c1)OCO2,5.03% (inactive)
11,C[C@H](CO)N1C[C@H](C)[C@@H](CN(C)S(=O)(=O)c2ccccc2)Oc2ccc(NC(=O)Nc3ccc(F)cc3)cc2CC1=O,3.49% (inactive)
12,CCCC#Cc1ccc([C@H]2[C@@H](CO)N3CCCCN(S(=O)(=O)Cc4ccccc4)C[C@H]23)cc1,37.3% (active)
13,O=C(NCCc1ccc(F)cc1)c1n[nH]c2ccccc12,9.38% (inactive)
14,C[C@@H](O)C#Cc1cnc2c(c1)C(=O)N([C@@H](C)CO)C[C@H](C)[C@H](CN(C)C(=O)c1ccccc1F)O2,2.03% (inactive)
15,C/C=C/c1ccc2c(c1)O[C@H](CN(C)Cc1cccc(F)c1)[C@H](C)CN([C@H](C)CO)S2(=O)=O,18% (active)
16,COc1ccc(CN(C)C[C@H]2Oc3c(NS(=O)(=O)c4ccc(Cl)cc4)cccc3C(=O)N([C@H](C)CO)C[C@H]2C)cc1,-3.94% (inactive)
17,COc1cccc(S(=O)(=O)N2CCC3(CC2)CN[C@H](CO)c2c3c3ccc(OC)cc3n2C)c1,1.64% (inactive)
18,CCOC(=O)Cc1ncccc1C(=O)Nc1ccc(OC)cc1,15.7% (active)
19,CCOC(=O)N1CCN(C(=O)C[C@@H]2C[C@@]3(C(=O)OC)CC(C)(C)CC=C3N(Cc3ccco3)C2=O)CC1,-1.2% (inactive)
20,CCN(c1ccccc1)S(=O)(=O)c1ccc2[nH]c(=O)[nH]c2c1,23.9% (active)
21,CCCNC(=O)C[C@H]1CC[C@H]2[C@@H](COC[C@@H](O)CN2C(=O)Nc2ccc(Cl)c(Cl)c2)O1,3.46% (inactive)
22,CN1CCN(C(=O)C[C@H]2CC[C@@H](NC(=O)c3ccc4c(c3)OCO4)[C@H](CO)O2)CC1,1.96% (inactive)
23,COc1ccc(CNC(=O)COC(=O)c2ccc(C)c(S(=O)(=O)N3CCOCC3)c2)cc1OC,-1.07% (inactive)

row,Compound,inhibition
1,O=C(C[C@H]1C[C@H]2c3cc(NC(=O)NC4CCCC4)ccc3O[C@H]2[C@H](CO)O1)NCCc1ccccc1,-4.04% (inactive)
2,C[C@H](CO)N1C[C@H](C)[C@H](CN(C)Cc2ccc(C(F)(F)F)cc2)Oc2ccc(NS(C)(=O)=O)cc2C1=O,21.5% (active)
3,CN(C)CC(=O)Nc1ccc2c(c1)[C@@H]1C[C@H](CC(=O)NCc3ccc(Cl)cc3)O[C@@H](CO)[C@@H]1O2,4.86% (inactive)
4,COc1ccc2c3c([nH]c2c1)[C@H](CO)N(Cc1ccccc1)CC31CCN(C(=O)c2ccccn2)CC1,-0.283% (inactive)
5,CCOC(=O)c1c(NC(=O)C2(C)Cc3ccccc3C(=O)O2)sc2c1CCCC2 (configuration not stated),-3.61% (inactive)
6,C[C@H]1CN([C@@H](C)CO)C(=O)Cc2cc(NC(=O)Cn3cnnn3)ccc2O[C@H]1CN(C)Cc1ccc(C(=O)O)cc1,18% (active)
7,C[C@H](CO)N1C[C@H](C)[C@H](CN(C)S(=O)(=O)c2ccc(F)cc2)OCCCC[C@H](C)Oc2ccc(NS(=O)(=O)c3ccc(Cl)cc3)cc2C1=O,17.6% (active)
8,C[C@@H]1CN([C@H](C)CO)C(=O)Cc2cc(NC(=O)CCC(F)(F)F)ccc2O[C@@H]1CN(C)Cc1ccncc1,-3.99% (inactive)
9,CN(C)[C@@H]1C(=O)C(C(N)=O)=C(O)[C@@]2(O)C(=O)C3=C(O)c4c(O)ccc(Cl)c4[C@@H](O)[C@H]3C[C@@H]12,6.39% (inactive)
10,COCC#Cc1ccc2c(c1)O[C@H](CN(C)C(=O)CN(C)C)[C@@H](C)CN([C@H](C)CO)S2(=O)=O,1.54% (inactive)
11,CS(=O)(=O)c1ccc2nc(NC(=O)c3ccc(Cl)nc3)sc2c1,2.94% (inactive)
12,CCNC(=O)C[C@@H]1CC[C@@H]2[C@@H](COc3ccc(NC(C)=O)cc3C(=O)N2C)O1,1.4% (inactive)
13,C[C@H](CO)N1C[C@H](C)[C@@H](CN(C)S(=O)(=O)c2ccccc2F)Oc2ncc(C#Cc3ccccc3F)cc2C1=O,2.94% (inactive)
14,COC(=O)C[C@@H]1C[C@@H]2c3cc(NC(=O)NC4CCCC4)ccc3O[C@@H]2[C@@H](CO)O1,-3% (inactive)
15,COCC(=O)N1C[C@@H](C)[C@H](OC)CN(C)C(=O)c2cc(NC(=O)c3cc(C)on3)ccc2OC[C@@H]1C,-4.63% (inactive)
16,CC(C)NC(=O)N[C@H]1CC[C@@H](CCNC(=O)C2CCC2)O[C@@H]1CO,-0.093% (inactive)
17,COCC#Cc1cnc2c(c1)C(=O)N([C@@H](C)CO)C[C@@H](C)[C@@H](CN(C)S(=O)(=O)c1cccc(OC)c1)O2,-3.81% (inactive)
18,CCOC(=O)c1c(-c2ccccc2)oc2ccc(OCC(N)=O)cc12,22.2% (active)
19,CCCNC(=O)CCc1c(C)nc2c(c(C)nn2-c2ccccc2)c1C,-2.55% (inactive)
20,C[C@H](CO)N1C[C@H](C)[C@@H](CN(C)Cc2cccnc2)Oc2cc(C3=CCCC3)ccc2S1(=O)=O,0.149% (inactive)
21,CO[C@@H]1CN(C)C(=O)c2ccc(NS(=O)(=O)c3ccc(Cl)cc3)cc2OC[C@@H](C)N(C)C[C@H]1C,-8.92% (inactive)
